From PubChem
IL-1B inflam inh – inflammasome signaling inhibition, IL-1 beta readout. THP-1 LPS/ATP IL-1B secretion, AlphaLISA, 16 h; hits give low values. activity change, % at 57.5 µM. actives 4.7% (n = 360,000). AID 743279; in the data active = activity change below about -50%; inconclusive = mostly about -30% to -49%; also: % is scaled to controls: 0 for no effect and ±100 for the full control effect
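Secreted IL-1B measured by AlphaLISA bead assay after 16 h compound exposure of THP-1 cells; compounds (final up to 57.5 uM) added 1 h before LPS (250 ng/mL) and ATP (1.25 mM) stimulation; lower signal means less secretion.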
MCF10A rerep – DNA re-replication induction in MCF 10a cells; Potency, µM (titrated, usually from 46.1 µM), for inactives: at the highest dose activity, positive = re-replication, usual class: activators; AID 624296; actives 2.9% (n = 350,000); MCF 10A DNA re-replication, Hoechst nuclear intensity, 48 h; also: potency is read from the fitted curve at half-maximal effect; % of control where 0% means no effect; nearly all actives have a fitted effect of over 50% in size
SW480 rerep – DNA re-replication induction in SW480 cells; SW480 DNA re-replication, Hoechst DNA content imaging, 48 h; Potency, µM (highest dose often 46.1 µM), for inactives: at the top dose re-replication activation, most hits filed as activators; actives 1.8% (n = 340,000); AID 624297; also: potency is read from the fitted curve at half-maximal effect; % of control where 0% means no effect; nearly all actives have a fitted effect of over 55% in size
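Quantitative HTS format with DMSO vehicle controls; 48 hr drug incubation at 37 C, then 40 min Hoechst staining and scanning imager measurement at 405 nm excitation.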
KB-V1 MDR tox – KB-V1 MDR subline cytotoxicity. KB-V1 MDR cells viability, CellTiter-Glo, 72 h. Potency, µM (doses to about 46.1 µM), most hits filed as cytotoxic. actives 3.4% (n = 400,000). AID 1347076; also: potency is read from the fitted curve at half-maximal effect; % is scaled to controls: 0 for no effect and ±100 for the full control effect; nearly all actives have a fitted effect of over 60% in size
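Cells of the MDR subline KB-V1 are plated, dosed with compound at multiple concentrations, and incubated 72 h at 37 degrees C; CellTiter-Glo is then added and luminescence read after 10 min.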
KB-3-1 cytotox – KB-3-1 parental cell cytotoxicity; KB-3-1 viability, CellTiter-Glo ATP luminescence, 72 h; Potency, µM (highest dose often 46.1 µM), actives largely listed as cytotoxic; actives 1.4% (n = 400,000); AID 1347075; also: potency is read from the fitted curve at half-maximal effect; % is scaled to controls: 0 for no effect and ±100 for the full control effect; nearly all actives have a fitted effect of over 60% in size
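Parental KB-3-1 viability, qHTS format: 72 h compound exposure, 37 °C; CellTiter-Glo; media-only wells and DMSO plates as controls; concentration-effect fits on corrected data.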
An asterisk follows results filed as active. The list is not random: actives were taken first. Their share in the collection is about 9.9%. Unless noted, calls follow the shape of the dose curve; as a rule, active = well fitted curve in the direction sought with a large enough effect; inconclusive = small, poorly fitted or top-dose-only effect, or another doubt; inactive = no such curve, though single readings can be large; an effect the other way counts as inactive or inconclusive.

COc1cc(CCC(=O)NCc2ccc3c(c2)OCO3)cc(OC)c1OC was read as IL-1B inflam inh 42, MCF10A rerep 6%, SW480 rerep 2%, KB-V1 MDR tox inactive and KB-3-1 cytotox inactive.
Screening O=C(CSc1nc2ccccc2[nH]1)Nc1ccc(F)cc1 returned IL-1B inflam inh -26, MCF10A rerep 19%, SW480 rerep -4%, KB-V1 MDR tox inactive and KB-3-1 cytotox inactive.
`COc1cc(/C=C/C(=O)c2ccc(NS(=O)(=O)c3ccc(C)cc3)cc2)ccc1OC(F)F` gave IL-1B inflam inh -93*, MCF10A rerep 23µM*, SW480 rerep inconclusive, KB-V1 MDR tox inconclusive and KB-3-1 cytotox inactive.
For COC(=O)N/N=C\c1cc(Br)ccc1OCc1ccccc1 the results were IL-1B inflam inh -73*, MCF10A rerep 11%, SW480 rerep inconclusive, KB-V1 MDR tox inconclusive and KB-3-1 cytotox inactive.
Screening Nc1nc(NCCCN2CCOCC2)nc(Nc2ccccc2F)c1[N+](=O)[O-] returned IL-1B inflam inh -57*, MCF10A rerep 3%, SW480 rerep -4%, KB-V1 MDR tox inactive and KB-3-1 cytotox inactive.
Screening COc1ccc(CCNC(=O)Cn2ncc3c(C)n(Cc4ccccc4F)c(C)c3c2=O)cc1OC returned KB-V1 MDR tox inactive and KB-3-1 cytotox inactive.
Screening Cc1c(C(=O)N/N=C/c2ccccc2)[nH]c2ccc(Cl)cc12 returned IL-1B inflam inh 29, MCF10A rerep 15µM*, SW480 rerep 21µM*, KB-V1 MDR tox inactive and KB-3-1 cytotox inconclusive.
For CN(CCOCCOc1ccc(Cl)cc1Br)Cc1ccccc1 the results were IL-1B inflam inh -80*, MCF10A rerep 5%, SW480 rerep 6%, KB-V1 MDR tox inconclusive and KB-3-1 cytotox inactive.
For c1ccc(Cc2noc(CN3CCN(CCOc4ccccc4)CC3)n2)cc1 the results were IL-1B inflam inh -7, MCF10A rerep -4%, SW480 rerep 6%, KB-V1 MDR tox inactive and KB-3-1 cytotox inactive.
Screening COc1ccc2c3c(c(=O)oc2c1OCC(=O)O)CCCC3 returned IL-1B inflam inh -4, MCF10A rerep 1%, SW480 rerep -9%, KB-V1 MDR tox inactive and KB-3-1 cytotox inactive.
CCCOc1ccc(/C=C/C(=O)O)cc1OC was read as IL-1B inflam inh 35, MCF10A rerep -1%, SW480 rerep -1%, KB-V1 MDR tox inactive and KB-3-1 cytotox inactive.
Cc1cc(Nc2ccccc2)nc(-c2ccccc2O)n1 was read as IL-1B inflam inh -17, MCF10A rerep inconclusive, SW480 rerep 1%, KB-V1 MDR tox inactive and KB-3-1 cytotox inactive.
For COc1ccc(C(=O)NCC(=O)NCC2COc3ccccc3O2)cc1 (stereo not given) the results were IL-1B inflam inh 8, MCF10A rerep 13%, SW480 rerep inconclusive, KB-V1 MDR tox inactive and KB-3-1 cytotox inactive.
`COc1ccc2oc(C(=O)N3CCN(C/C=C/c4ccccc4)CC3)c(C)c2c1` gave IL-1B inflam inh 8, MCF10A rerep 23µM*, SW480 rerep 3%, KB-V1 MDR tox inactive and KB-3-1 cytotox inactive.
`COC(=O)[C@@]12C[C@@H](CC(=O)NCCc3ccccc3OC)C(=O)N(Cc3cccc4ccccc34)C1=CCC(C)(C)C2` gave IL-1B inflam inh 0, KB-V1 MDR tox 23µM* and KB-3-1 cytotox inconclusive.
C/C(=N\NC(=S)Nc1ccc(F)cc1)c1ccc2c(c1)OCCO2 was read as IL-1B inflam inh -58*, MCF10A rerep 5.8µM*, SW480 rerep inconclusive, KB-V1 MDR tox 12µM* and KB-3-1 cytotox inconclusive.
O=C(CSc1nc2ccc(Cl)cc2[nH]1)NCc1ccco1 was read as IL-1B inflam inh -67*, MCF10A rerep inconclusive, SW480 rerep -2%, KB-V1 MDR tox inconclusive and KB-3-1 cytotox inactive.
NCCC1CN(C(=O)OCc2ccccc2)c2ccccc21 (stereo not given) was read as IL-1B inflam inh -10, MCF10A rerep -7%, SW480 rerep 10µM*, KB-V1 MDR tox inactive and KB-3-1 cytotox inactive.
